Source: the supplement of paper PMC6555819

Test system: VDR:RXRa (NR concentration 270 nM, RXRa partner concentration 90 nM)
Assay: PBM binding z-score (relative to random genomic background probes); higher = stronger binding; sequences stand for … in GC…GCGATTGACAGCGTAGAATGAAGG
Procedure: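 Protein-binding microarray (Agilent 4x180K custom design, double-stranded 60-nt probes: 5' GC cap, 34-nt variable region, 24-nt constant primer region; full probe sequence given). Purified or IVT nuclear receptor:RXRα heterodimers (3:1 NR:RXRα, mostly 270:90 nM) or homodimers were incubated for 1 h in PBS with 2% milk and no ligand, then detected with Alexa488 antibodies. Fluorescence from o1-orientation probes (~5 replicates averaged) was converted to z-scores against 500 random hg19 background probes. Variable regions are seed direct-repeat (DR0–DR5) sites, all their single-nucleotide variants and half-site ablations.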

| Sequence | PBM binding z-score |
| --- | --- |
| TCATATAGGTAAGGGTGAAAGTCGAACGATATGA | 0.991 |
| TCATATAGGTAAAGGTTAAAGTCGAACGATATGA | 1.98 |
| TATACAGGGTCAAAGGCCAGATTACGAATGTCGA | 4.85 |
| AGTCAAGGTTCACTAGGTAACGTAAGATTCAGCT | 3.27 |
| CAAACTAGGTCAAGAGGTCAGAGTCCGCTTCCCG | 4.89 |
| AGAATGAGGTTATACGTAGATAAGGGAAGAAAGT | 1.47 |
| TCGTATAGGTAAAGGTGAAAGTCGAACGATATGA | 0.788 |
| CGAAGTAGGTCAGAACAGGACAGTGAAGGATGAT | 0.559 |
| TAGCCTAGGTCATGCAGGGGCCAGTATAGAAAGC | 2.7 |
| TTACCAAGGTGAAGGACGTTGATCCCTCTGTAGA | 0.111 |
| AGTTAAAGTTCATCTAGGTAACGTAAGATATGCT | 4.42 |
| TCTTGTAGATCAAGCAGGTTAACAAAGCCTGAGT | 0.729 |
| TCTCGGCGGACACGAAGGTCAGAGCTTTCCAGAG | 0.658 |
| TAGCCAAGGTCATTGGGCCAGTATAGTACGCATC | 4.87 |
| TAGCCTAGGTCAGATCGGGCCGGTATACGCTATA | 0.236 |
| GCGACTGGGGCAAAGCAGGTTACCATGAGGTTGG | 0.114 |
| CTACCAAGGTGCACAAGGTCGTTGATTACTATTC | 3.17 |
| CCATACGGGTCACTCCAGGTTATAGCATCGGAGT | 4.11 |
| CCTTTTAGTTGACCATAAGGGCAACCGAAGCTCG | 1.28 |
| GCTGCTAGGTCAACTGATGGTCAGGTAAAGCTCG | 1.69 |

| Sequence | PBM binding z-score |
| --- | --- |
| TCTAGTTGGTCAACGGTCACACACTCGAAATGCG | 0.848 |
| CGAACTAGCTCAGAACAGGACAGTGAAGGATGAT | -0.427 |
| GCAGACAAGTGAAACGCAGGTAACTCAGGGTGGC | -0.581 |
| GGAACGAGGGCATTCGAGTTGAAAGCATGGCGAT | 3.59 |
| GCTTGTGGATCAAGGTTAAGAAAGACTAAGCTAA | 0.111 |
| ATCTCTCGGTAACAAGTTCAGTGAAAGAGAGGAC | 1.62 |
| AGAACGAGGGCAATGACTTGATAGCACGGGTGGC | 0.34 |
| TCAGACAGGTGCAGGTAACTCAGGTACGCAGTCG | 0.362 |
| CCTAGCAGGCCAGGGTCACTAAAGCATTTCGCTT | 2.08 |
| ACTAGCACGCCAAGTTTGGGTCACTCAAACAAAG | 0.247 |
| ACTAGCAGGCCAAGTTTGGGTCACTCATACAAAG | 0.68 |
| CCGAGTGGGGCATAAGGTTACCATAAGCCAGCCC | 0.143 |
| TCTAGCATGCCAGAGGGTCACTCAAGAGGTACGG | 1.46 |
| ATATGTAGGGTACATCCGGGTCATTCAGGCTATG | 5.09 |
| TCTTGTAGATCAATAGAGGTTAACAAAGTGCGCT | 2.2 |
| GCTTGTAGATCAAGATTAAGAAAGACTAAGCTAA | -0.528 |
| CCTGCTAGATCATGGTCAGCTAATCTACAGTATG | -0.447 |
| GGAACGAGGGCTAGTTGATAGCAGAGTTTGATGG | -0.607 |
| GCTGCTAGGTGAACTGATGGTCAGCTAAAGCTCG | -0.124 |
| TCTATTAGTTGCAGGGCAACCGACGAGTCCGTTT | 0.743 |
